# Results from PubChem BioAssay (Tox21).
# “And” between values parts separate entries of the source, which are not always exact repeats. Equal entries are not always repeated. A structure can be active in one record and inactive in another. The source made the active and inactive calls. Entries that show only a call come without a potency. Unless noted, calls come from the whole dose curve; as a rule, active = well fitted curve in the direction sought with a large enough effect in the repeat runs; inconclusive = weak or mixed curves; inactive = no such curve, though single readings can be large; an effect the other way counts as inactive or inconclusive.
# Key:
# [1] = qHTS assay to identify small molecule antagonists of the thyroid receptor (TR) signaling pathway - cell viability counter screen (AID 743064); note: nearly all actives have a fitted effect of over 50% in size; note: potency is the fitted concentration of half-maximal effect
# Summary of the method: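 CellTiter-Fluor readout, 30 min at 37 °C/5% CO2, following 23.5 h incubation of GH3.TRE-Luc cells with test compound and 1 nM T3 (final).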
# [2] = qHTS assay to identify small molecule antagonists of the thyroid receptor (TR) signaling pathway (AID 743065); note: nearly all actives have a fitted effect of over 55% in size; note: potency is the fitted concentration of half-maximal effect
# Summary of the method: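 Antagonism measured as loss of luciferase signal in GH3 cells stably carrying a TRE-luciferase reporter, co-treated with compound and T3 (1 nM final) for 23.5 h at 37 C. Viability was read in the same well by CellTiter-Fluor.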
# [3] = test system: thyroid hormone receptor (rat, GH3 cells); experiment: qHTS assay to identify small molecule agonists of the thyroid receptor (TR) signaling pathway (AID 743066; calls by dose curve; note: potency is the fitted concentration of half-maximal effect)
# [4] = molecular target: Estrogen receptor (Homo sapiens) (UniProt P03372); experiment: qHTS assay to identify small molecule antagonists of the estrogen receptor alpha (ER-alpha) signaling pathway (AID 743069; active = well fitted curve in the direction sought with a large enough effect in the signal ratio in the repeat runs, not every such curve was filed as active; inconclusive = weak or mixed curves, or effect the other way; inactive = no such curve, though single readings can be large or run the other way; the % refers to the signal ratio; note: potency is the fitted concentration of half-maximal effect)
# Summary of the method: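 Fluorescence intensity from a beta-lactamase FRET substrate served as the read-out. Cells: HEK293 with stably integrated ER-alpha-UAS-bla reporter. Agonist 17beta-estradiol was co-added with compounds; incubation 18 hr at 37C, substrate 2 hr at room temperature.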
# [5] = qHTS assay to identify small molecule antagonists of the estrogen receptor alpha (ER-alpha) signaling pathway - cell viability counter screen (AID 743074; calls by dose curve; note: nearly all actives have a fitted effect of over 45% in size)
# [6] = molecular target: Estrogen receptor (Homo sapiens) (UniProt P03372); experiment: qHTS assay to identify small molecule agonists of the estrogen receptor alpha (ER-alpha) signaling pathway (AID 743075; calls by dose curve; note: potency is the fitted concentration of half-maximal effect)
# [7] = qHTS assay to identify small molecule antagonists of the estrogen receptor alpha (ER-alpha) signaling pathway using the BG1 cell line - cell viability counter screen (AID 743081);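 note: compound given together with 17beta-estradiol as the ER stimulus; nearly all actives have a fitted effect of over 45% in size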; note: potency is the fitted concentration of half-maximal effect
# Aromatase (Homo sapiens) = Aromatase (Homo sapiens) (UniProt P11511); experiment: qHTS assay to identify aromatase inhibitors (AID 743083); note: nearly all actives have a fitted effect of over 55% in size; note: potency is the fitted concentration of half-maximal effect
# [8] = qHTS assay to identify aromatase inhibitors - cell viability counter screen (AID 743084);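 note: cells stimulated with testosterone during compound exposure; nearly all actives have a fitted effect of over 55% in size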; note: potency is the fitted concentration of half-maximal effect
# [9] = molecular target: Aryl hydrocarbon receptor (Homo sapiens) (UniProt P35869); experiment: qHTS assay to identify small molecule that activate the aryl hydrocarbon receptor (AhR) signaling pathway (AID 743085); note: nearly all actives have a fitted effect of over 15% in size; note: potency is the fitted concentration of half-maximal effect;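 for activation: HG2L7.5c1 human HepG2 liver cells with stably integrated DRE-driven firefly reporter; series mostly up to about 70 µM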
# Summary of the method: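 Stably transfected human liver carcinoma cells (HG2L7.5c1; 20 DRE-firefly luciferase) were incubated 5 h, dosed, and kept 24 h at 37C. Agonism was scored from increased luciferase luminescence.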
# [10] = qHTS assay to identify small molecule that activate the aryl hydrocarbon receptor (AhR) signaling pathway - cell viability counter screen (AID 743086);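 note: HepG2 liver cells carrying the AhR DRE luciferase reporter; series mostly up to about 70 µM; nearly all actives have a fitted effect of over 45% in size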
# Summary of the method: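 Cytotoxicity counter screen: CellTiter-Fluor signal (30 min, 37 C) in 4000 HepG2 cells/well carrying the DRE-luciferase reporter, following 24 h compound exposure at 37 C.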
# [11] = molecular target: Peroxisome proliferator-activated receptor gamma (Homo sapiens) (UniProt P37231); experiment: qHTS assay to identify small molecule agonists of the peroxisome proliferator-activated receptor gamma (PPARg) signaling pathway (AID 743094; active = well fitted activation curve with a large enough effect in the signal ratio in the repeat runs, not every such curve was filed as active; inconclusive = weak or mixed curves, or effect the other way; inactive = no such curve, though single readings can be large or run the other way; the % refers to the signal ratio)
# Summary of the method: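 Cell-based bla reporter, HEK293H background, PPARg-driven UAS. Pre-incubation 5 h, 37C, 5% CO2. Compound 17 h, 37C. Substrate 1 h RT; fluorescence.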
# [12] = molecular target: Peroxisome proliferator-activated receptor gamma (Homo sapiens) (UniProt P37231); experiment: qHTS assay to identify small molecule antagonists of the peroxisome proliferator-activated receptor gamma (PPARg) signaling pathway (AID 743191; calls by dose curve; note: series mostly up to about 63 µM; nearly all actives have a fitted effect of over 30% in size)
# Summary of the method: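 Beta-lactamase reporter under UAS control in HEK293H PPARg-bla cells; compound treatment 17 h at 37C. Read-out: fluorescence intensity after 1 h room-temperature incubation with LiveBLAzer B/G FRET substrate.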
# [13] = qHTS assay to identify small molecule antagonists of the peroxisome proliferator-activated receptor gamma (PPARg) signaling pathway - cell viability counter screen (AID 743194); note: nearly all actives have a fitted effect of over 55% in size
# Summary of the method: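 Viability was measured as CellTiter-Glo luminescence in GeneBLAzer PPARg UAS-bla HEK293H cells. These cells had been exposed 17 h at 37 C to compounds together with rosiglitazone at 50 nM final, with the beta-lactamase readout taken in the same wells.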
# [14] = qHTS assay for small molecule agonists of the antioxidant response element (ARE) signaling pathway (AID 743202; active = well fitted activation curve with a large enough effect in the signal ratio in the repeat runs, not every such curve was filed as active; inconclusive = weak or mixed curves, or effect the other way; inactive = no such curve, though single readings can be large or run the other way; the % refers to the signal ratio; note: potency is the fitted concentration of half-maximal effect)
# Summary of the method: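 Beta-lactamase reporter activity, read as fluorescence intensity, reflects ARE/Nrf2 pathway induction in HepG2 cells after 16 h compound exposure at 37 C; substrate loading was 2 h at room temperature.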
# [15] = qHTS assay for small molecule agonists of the antioxidant response element (ARE) signaling pathway - cell viability counter screen (AID 743203; calls by dose curve; note: nearly all actives have a fitted effect of over 55% in size; note: potency is the fitted concentration of half-maximal effect)
# Summary of the method: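 Measured in the same wells as the beta-lactamase ARE reporter, this read-out is CellTiter-Glo luminescence from HepG2 ARE-bla cells given compounds for 16 hrs.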
# [16] = qHTS assay for small molecule activators of the heat shock response signaling pathway - cell viability counter screen (AID 743209); note: nearly all actives have a fitted effect of over 50% in size; note: potency is the fitted concentration of half-maximal effect
# Summary of the method: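 Same-well multiplex: after 2.5 h room-temperature incubation with LiveBLAzer B/G substrate and fluorescence reading, CellTiter-Glo reagent was added to HSE-bla HeLa cells that had received compound for 5 h at 37 C; luminescence read after 30 min.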
# [17] = qHTS assay for small molecule activators of the heat shock response signaling pathway (AID 743210; active = well fitted activation curve with a large enough effect in the signal ratio in the repeat runs, with a control signal flat, not every such curve was filed as active; inconclusive = weak or mixed curves; the % refers to the signal ratio;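 note: HeLa cells with beta-lactamase reporter driven by heat shock elements; series mostly up to about 63 µM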)
# Summary of the method: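 Fluorescence from a cleaved B/G FRET substrate (2.5 h, room temp) reports HSE-driven beta-lactamase in HeLa cells treated 5 h at 37 C with DMSO-dissolved compounds.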
# [18] = molecular target: Estrogen receptor (Homo sapiens) (UniProt P03372); experiment: qHTS assay to identify small molecule agonists of the estrogen receptor alpha (ER-alpha) signaling pathway using the BG1 cell line (AID 743079); note: nearly all actives have a fitted effect of over 20% in size; note: potency is the fitted concentration of half-maximal effect
# [19] = qHTS assay to identify small molecule antagonists of the estrogen receptor alpha (ER-alpha) signaling pathway using the BG1 cell line (AID 743080; calls by dose curve;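 note: BG1 cells stimulated with 17beta-estradiol alongside compound; nearly all actives have a fitted effect of over 25% in size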; note: potency is the fitted concentration of half-maximal effect)
# Summary of the method: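 BG1-Luc-4E2 cells (endogenous full-length ER-alpha, stable 4×ERE-luciferase) were starved 5 days in phenol-red-free medium with 10% charcoal-stripped FBS, plated 24 h, then given compound plus 17beta-estradiol for 21.5 h at 37 C; ONE-Glo luminescence read after 30 min.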
# Chain of Aryl hydrocarbon receptor (Homo sapiens) (P35869 whole entry, looked up): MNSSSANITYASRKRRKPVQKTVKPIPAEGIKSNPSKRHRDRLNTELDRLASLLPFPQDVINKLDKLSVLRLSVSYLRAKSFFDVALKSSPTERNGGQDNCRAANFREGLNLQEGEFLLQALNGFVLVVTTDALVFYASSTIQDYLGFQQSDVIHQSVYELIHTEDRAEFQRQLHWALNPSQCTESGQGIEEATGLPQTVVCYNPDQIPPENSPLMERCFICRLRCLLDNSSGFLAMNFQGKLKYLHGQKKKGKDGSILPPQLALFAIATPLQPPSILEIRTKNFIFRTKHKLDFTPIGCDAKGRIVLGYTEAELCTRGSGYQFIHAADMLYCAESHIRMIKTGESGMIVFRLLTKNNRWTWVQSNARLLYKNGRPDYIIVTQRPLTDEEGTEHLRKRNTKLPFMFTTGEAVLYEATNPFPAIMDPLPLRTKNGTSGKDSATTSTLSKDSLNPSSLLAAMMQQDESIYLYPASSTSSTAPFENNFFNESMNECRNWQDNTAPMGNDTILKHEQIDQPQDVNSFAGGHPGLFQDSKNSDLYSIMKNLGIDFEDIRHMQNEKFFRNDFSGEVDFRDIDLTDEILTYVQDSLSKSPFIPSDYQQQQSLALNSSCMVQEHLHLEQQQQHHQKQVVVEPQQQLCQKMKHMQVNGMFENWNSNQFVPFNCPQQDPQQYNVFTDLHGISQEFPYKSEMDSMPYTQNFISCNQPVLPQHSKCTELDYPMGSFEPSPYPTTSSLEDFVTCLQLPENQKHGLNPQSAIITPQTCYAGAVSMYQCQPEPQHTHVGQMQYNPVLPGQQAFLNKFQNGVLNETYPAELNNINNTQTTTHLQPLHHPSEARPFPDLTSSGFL
# Chain of Estrogen receptor (Homo sapiens) (P03372 whole entry, looked up): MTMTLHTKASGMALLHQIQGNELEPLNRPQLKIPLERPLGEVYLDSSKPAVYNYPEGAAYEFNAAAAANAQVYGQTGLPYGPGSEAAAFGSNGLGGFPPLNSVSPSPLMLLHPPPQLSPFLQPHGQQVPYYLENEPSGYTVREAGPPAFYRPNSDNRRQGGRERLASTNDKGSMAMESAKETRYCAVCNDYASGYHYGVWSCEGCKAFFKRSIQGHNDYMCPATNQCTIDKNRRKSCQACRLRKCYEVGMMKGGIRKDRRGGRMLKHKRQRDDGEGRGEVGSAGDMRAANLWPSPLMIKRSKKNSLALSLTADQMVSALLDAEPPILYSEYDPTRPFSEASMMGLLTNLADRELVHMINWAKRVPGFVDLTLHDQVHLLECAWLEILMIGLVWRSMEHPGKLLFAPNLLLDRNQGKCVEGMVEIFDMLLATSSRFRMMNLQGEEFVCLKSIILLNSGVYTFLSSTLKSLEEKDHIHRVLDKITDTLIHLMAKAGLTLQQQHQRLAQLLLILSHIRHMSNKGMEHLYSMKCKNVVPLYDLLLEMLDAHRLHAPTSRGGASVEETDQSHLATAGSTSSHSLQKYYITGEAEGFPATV
# Chain of Aromatase (Homo sapiens) (P11511 whole entry, looked up): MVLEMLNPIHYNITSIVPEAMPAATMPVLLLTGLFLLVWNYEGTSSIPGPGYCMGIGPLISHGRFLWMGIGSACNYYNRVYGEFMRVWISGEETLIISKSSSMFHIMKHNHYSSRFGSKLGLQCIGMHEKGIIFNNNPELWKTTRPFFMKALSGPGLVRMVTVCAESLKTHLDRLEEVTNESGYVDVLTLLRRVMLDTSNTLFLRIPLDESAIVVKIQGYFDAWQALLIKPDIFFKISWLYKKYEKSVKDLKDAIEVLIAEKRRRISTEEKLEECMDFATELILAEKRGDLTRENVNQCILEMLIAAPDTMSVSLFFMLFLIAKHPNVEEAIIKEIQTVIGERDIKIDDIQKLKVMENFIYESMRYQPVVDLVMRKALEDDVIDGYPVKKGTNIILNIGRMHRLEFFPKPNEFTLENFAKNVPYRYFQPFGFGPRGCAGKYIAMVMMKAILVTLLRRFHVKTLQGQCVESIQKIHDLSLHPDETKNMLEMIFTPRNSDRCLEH
# Chain of Peroxisome proliferator-activated receptor gamma (Homo sapiens) (P37231 whole entry, looked up): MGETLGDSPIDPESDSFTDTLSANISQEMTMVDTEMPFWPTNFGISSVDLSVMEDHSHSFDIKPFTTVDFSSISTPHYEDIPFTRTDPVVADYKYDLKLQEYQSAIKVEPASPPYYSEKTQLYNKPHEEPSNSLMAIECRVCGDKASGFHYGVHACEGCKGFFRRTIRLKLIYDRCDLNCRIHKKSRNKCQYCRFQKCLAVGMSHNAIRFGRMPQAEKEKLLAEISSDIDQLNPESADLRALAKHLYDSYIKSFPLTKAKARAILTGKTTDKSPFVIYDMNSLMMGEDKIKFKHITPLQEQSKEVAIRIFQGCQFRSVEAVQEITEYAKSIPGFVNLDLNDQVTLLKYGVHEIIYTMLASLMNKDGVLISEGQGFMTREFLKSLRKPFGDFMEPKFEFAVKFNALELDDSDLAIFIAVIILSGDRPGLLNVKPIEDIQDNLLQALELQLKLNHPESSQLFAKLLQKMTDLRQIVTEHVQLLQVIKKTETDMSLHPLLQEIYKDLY
SMILES,Potency [1],Potency [2],Potency [3],Potency [4],Potency [5],Potency [6],Potency [7],Potency (Aromatase (Homo sapiens)),Potency [8],Potency [9],Potency [10],outcome [11],Potency [12],Potency [13],Potency [14],Potency [15],Potency [16],outcome [17],Potency [18],Potency [19]
CC(=O)Oc1ccc(C(c2ccc(OC(C)=O)cc2)c2ccccn2)cc1,inactive,inactive,inactive,19 µM [inconclusive] (active) and 24.4 µM [inconclusive] (active),inactive,3.01 µM [activator] (active),2.11 µM (active) and 1.92 µM (active),inactive,inactive,inactive,inactive,inactive,inactive,inactive,inactive,inactive,inactive,inactive,–,–
Nc1cc(Cl)c(N)c(Cl)c1,inactive,inactive,inactive,inactive,inactive,inactive,inactive,inactive,inactive,27.1 µM (active) and 21.7 µM (active),inactive,–,inactive,inactive,27.3 µM (active),inactive,–,inactive,inactive,34.1 µM (active) and inactive
Cc1ccc([N+](=O)[O-])c(C)c1,inactive,inactive,inactive,–,inactive,inactive,inactive,inactive,inactive,inactive,inactive,–,inactive,inactive,inactive,inactive,–,inactive,inactive and 68.6 µM (active),inactive
Cc1ccc(N)c([N+](=O)[O-])c1,inactive,inactive,inactive,inactive,inactive,inactive,inactive,inactive,inactive,–,inactive,inactive,inactive,inactive,inactive,inactive,inactive,inactive,38.1 µM (active) and inactive,inactive
CCc1cccc2c3c([nH]c12)C(CC)(CC(=O)O)OCC3 (centres undefined),inactive,inactive,inactive,–,inactive,inactive,inactive,inactive,inactive,inactive,inactive,–,inactive,inactive,inactive,inactive,–,inactive,inactive,inactive
CCCCCC=O,inactive,inactive,inactive,inactive,inactive,inactive,inactive,–,–,inactive,inactive,–,–,inactive,inactive,inactive,inactive,inactive,inactive,inactive
C/C=C/C(=O)N(CC)c1ccccc1C,inactive,inactive,inactive,–,inactive,inactive,inactive,inactive,inactive,inactive,inactive,–,inactive,inactive,inactive,inactive,–,inactive,inactive,inactive
CCCCCCCC/C=C\CCCCCCCC(=O)O,inactive,inactive,inactive,–,inactive,inactive,inactive,inactive,inactive,inactive,inactive,inactive,–,inactive,inactive,inactive,inactive and 34.7 µM (active),–,inactive,inactive
CN(C)C,inactive,inactive,inactive,inactive,inactive,inactive,inactive,inactive,inactive,inactive,–,inactive,inactive,inactive,inactive,inactive,–,inactive,inactive,inactive
COC(=O)c1ccc(C)cc1,inactive,inactive,inactive,inactive,inactive,inactive,inactive,inactive,inactive,inactive,–,–,–,inactive,inactive,inactive,inactive,inactive,inactive,inactive
CNC[C@H](O)c1ccc(O)c(O)c1,inactive,inactive,inactive,–,inactive,inactive,inactive,inactive,inactive,inactive,inactive,inactive,inactive,inactive,inactive,inactive,inactive,inactive,inactive,inactive
Cc1ccc(S(=O)(=O)O)cc1C,inactive,inactive,inactive,inactive,inactive,inactive,inactive,inactive,inactive,inactive,–,inactive,inactive,inactive,inactive,inactive,–,inactive,inactive,inactive
OC[C@H]1O[C@@H]2O[C@H]3[C@H](O)[C@@H](O)[C@@H](O[C@H]4[C@H](O)[C@@H](O)[C@@H](O[C@H]5[C@H](O)[C@@H](O)[C@@H](O[C@H]6[C@H](O)[C@@H](O)[C@@H](O[C@H]7[C@H](O)[C@@H](O)[C@@H](O[C@H]1[C@H](O)[C@H]2O)O[C@@H]7CO)O[C@@H]6CO)O[C@@H]5CO)O[C@@H]4CO)O[C@@H]3CO,inactive,inactive,inactive,inactive,inactive,inactive,inactive,inactive,inactive,inactive,inactive,–,inactive,inactive,inactive,inactive,inactive,inactive,23.7 µM (active) and inactive,inactive
CC(=O)Oc1c(C)c(C)c2c(c1C)CC[C@@](C)(CCC[C@H](C)CCC[C@H](C)CCCC(C)C)O2,inactive,inactive,inactive,inactive,inactive,inactive,inactive,inactive,inactive,inactive,–,inactive,inactive,inactive,inactive,inactive,inactive,inactive,inactive,inactive
CC1(C)C(C=C(Cl)Cl)C1C(=O)OCc1cccc(Oc2ccccc2)c1 (centres undefined),inactive,inactive,inactive,inactive,inactive,inactive,inactive,inactive,inactive,inactive,–,–,–,inactive,inactive,inactive,–,inactive,inactive,inactive
COc1cc([C@H]2Oc3cc([C@H]4Oc5cc(O)cc(O)c5C(=O)[C@@H]4O)ccc3O[C@@H]2CO)ccc1O,inactive,inactive,inactive,–,inactive,inactive,inactive,inactive,inactive,inactive,inactive,inactive,inactive,inactive,–,inactive,inactive,inactive,inactive,inactive
Brc1nc2ccccc2s1,inactive,inactive,inactive,inactive,–,inactive,inactive,inactive,inactive,30.5 µM (active) and 13.7 µM (active),inactive,inactive,inactive,inactive,–,inactive,inactive,inactive,inactive,inactive
CCCCCC1C(=O)CCC1CC(=O)OC (centres undefined),inactive,inactive,inactive,–,inactive,inactive,inactive,inactive,inactive,inactive,inactive,–,inactive,inactive,inactive,inactive,inactive,–,inactive,inactive
CCC(Cc1c(I)cc(I)c(N)c1I)C(=O)O (centres undefined),inactive,inactive,inactive,inactive and 47.5 µM [inconclusive] (active),inactive,8.11 µM [inconclusive] (active) and 5.32 µM [activator] (active),inactive,inactive,inactive,inactive,inactive,–,–,inactive,23.6 µM (active),inactive,inactive,inactive,inactive,inactive
Oc1c(Cl)ccc(Cl)c1Cl,inactive,inactive,inactive,–,inactive,inactive,inactive,inactive,inactive,inactive,inactive,inactive,inactive,inactive,–,inactive,inactive,inactive,inactive,inactive
C=CCNCC=C,inactive,inactive,inactive,inactive,inactive,inactive,inactive,inactive,inactive,inactive,–,inactive,inactive,inactive,inactive,inactive,–,inactive,inactive,inactive
FC(F)(F)C(Cl)Br (centres undefined),inactive,inactive,inactive,–,inactive,inactive,inactive,inactive,inactive,inactive,inactive,inactive,inactive,inactive,inactive,inactive,–,inactive,inactive,inactive
CCCCCCC(C)O (centres undefined),inactive,inactive,55.6 µM (active) and inactive,inactive,inactive,inactive,inactive,inactive,inactive,inactive,–,inactive,inactive,inactive,inactive,inactive,inactive,inactive,inactive,inactive
[Na+],inactive,inactive,inactive,–,inactive,inactive,inactive,inactive,inactive,inactive,inactive,inactive,inactive,inactive,inactive,inactive,–,inactive,inactive,inactive
C1COCCN1,inactive,inactive,inactive,–,inactive,inactive,inactive,inactive,inactive,inactive,inactive,–,–,inactive,inactive,inactive,inactive,inactive,inactive,inactive
CN(C)/N=N/c1nc[nH]c1C(N)=O,inactive,inactive,inactive,–,inactive,inactive,inactive,inactive,inactive,inactive,–,inactive,inactive,inactive,inactive,inactive,inactive,inactive,inactive,inactive
CCCCCCCCCCCCO,inactive,inactive,inactive,–,inactive,inactive,inactive,inactive,inactive,inactive,inactive,–,inactive,inactive,inactive,inactive,inactive,inactive,inactive,inactive
O=Cc1ccccc1C=O,10.6 µM (active) and 2.43 µM (active),9.44 µM (active) and 2.17 µM (active),inactive,inactive,inactive,23.9 µM [activator] (active) and inactive,inactive,inactive and 8.63 µM (active),17.2 µM (active),inactive,–,–,inactive,–,inactive,12.2 µM (active) and inactive,–,inactive,21.1 µM (active) and 30.6 µM (active),–
CC(C)[N+](C)(CCOC(=O)C1c2ccccc2Oc2ccccc21)C(C)C,inactive,inactive,inactive,inactive,inactive,inactive,inactive,inactive,inactive,inactive,inactive,–,inactive,inactive,inactive,inactive,inactive,inactive,inactive,inactive
